Compound activity (PubChem BioAssay)
This excerpt belongs to a sample that is enriched for hits.
Tg IFNy HTS = T. gondii growth inhibition with IFN-gamma, primary screen, cell-based; Toxoplasma gondii growth in IFN-gamma-treated host cells; active compounds read low; activity change, negative = inhibition, % (no concentration beside the values); hit rate 3.8% among 69,000; AID 1259416, 2018; in the data active = activity change below about -70%, passing the limit was not always enough;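 also: host cells are HeLa cells infected with Toxoplasma gondii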
* = called active by the depositor.

Screening C=CCN(Cc1ccc(O)c(C)c1)Cc1ccccn1 returned Tg IFNy HTS 2.
Screening COCC1CN(Cc2csc(C)n2)Cc2nccn2C1 (stereo not given) returned Tg IFNy HTS -44.
COc1cccc(CNc2nc(-c3nnc(-c4cccc(C)c4)o3)nc3ccccc23)c1 was read as Tg IFNy HTS -92*.
`Cc1cc(C)n(-c2ncnc3sc(-c4ccccc4)cc23)n1` gave Tg IFNy HTS -94*.
O=C(c1cnc2ccccc2c1)N1CCC2(CC(=O)N(c3ccc(F)cc3)C2)C1 (stereo not given) was read as Tg IFNy HTS -31.
O=C(c1cc2cccnc2n(Cc2ccc(Cl)cc2)c1=O)N1CCN(c2ccc(F)cc2)CC1 was read as Tg IFNy HTS -98*.
For COc1cc2c(cc1C1CC(=O)Nc3[nH]ncc31)CCC2 (stereo not given) the results were Tg IFNy HTS 4.
For O=C(NCc1ccc(-c2ccc(F)cc2F)o1)Nc1ccc(Cl)cc1 the results were Tg IFNy HTS -69.
Screening CCCCOc1ccc(C(=O)NCCc2sc(-c3ccc(Cl)cc3)nc2C)cc1 returned Tg IFNy HTS -74*.
Screening CC(C)NC(=O)N1CC[C@@H]2[C@H]1c1cc(-c3ccc(F)cc3)ccc1N(C)[C@@H]2CO returned Tg IFNy HTS -63.
Cc1nn(Cc2nc(-c3ccc(NC(=O)c4ccc(F)cc4)cc3)oc2C)c(C)c1C was read as Tg IFNy HTS 112.
For CC(C)c1ccc(C(=O)Nc2ccccc2)cc1 the results were Tg IFNy HTS -9.
For CCc1nc(N)c(C#N)c(-c2ccccc2)c1C the results were Tg IFNy HTS 12.
Screening CC1(C)Cc2ccccc2CN1C(=O)c1cn(CC2CCCNC2)nn1 (stereo not given) returned Tg IFNy HTS 2.
For O=C(O)COCCN1CCN([C@H](c2ccccc2)c2ccc(Cl)cc2)CC1 the results were Tg IFNy HTS 23.
For O=C(Nc1nc(-c2ccccn2)cs1)c1ccccc1CN1CCCCC1 the results were Tg IFNy HTS -14.
Cc1nc(C)c2c(n1)OC(CN1CCc3onc(-c4cccc(F)c4)c3C1)C2 (stereo not given) was read as Tg IFNy HTS -5.
Screening Fc1cccc(-c2nc3c(c(NC4CC4)n2)CNCC3)c1 returned Tg IFNy HTS -86*.
CCCCOc1ccc(-c2nnc(-c3cccs3)n2-c2ccccc2)cc1 was read as Tg IFNy HTS -80*.
`CCOc1ccccc1NC(=O)Cn1ncc2c(N3CCCC3)ncnc21` gave Tg IFNy HTS 109.
`CC(C)CCC(=O)N1CCC2(COCc3cnc(-c4ccccc4)nc32)C1` (stereo not given) gave Tg IFNy HTS -14.
`O=C(Oc1ccc(Oc2ccccc2)cc1)N1CCC(OC(=O)n2ccnc2)CC1` gave Tg IFNy HTS -97*.
Screening Cc1cccc(-c2nc(C)c(CCNS(=O)(=O)c3ccccc3F)s2)c1 returned Tg IFNy HTS inactive.
For OC12CCCCC1C(c1ccc3c(c1)OCO3)N(Cc1cccc(F)c1)CC2 (stereo not given) the results were Tg IFNy HTS 1.
`COc1ccc2c(c1)NC1(CCN(S(=O)(=O)c3cccc(C)c3)CC1)c1cccn1-2` gave Tg IFNy HTS 10.
Screening COc1ccc(C(=O)NCCc2sc(-c3ccc(F)cc3)nc2C)cc1 returned Tg IFNy HTS -22.
C=CCn1c(Sc2ncnc3c2sc(=S)n3CC=C)nnc1-c1ccccc1 was read as Tg IFNy HTS -27.
O=C(Nc1ccc(-c2nc(-c3ccccc3)co2)cc1)Nc1ccc(F)c(Cl)c1 was read as Tg IFNy HTS 26.
Screening O=C(Nc1cccnc1)N1CCC(Cc2cccc(Oc3ccc(C(F)(F)F)cn3)c2)CC1 returned Tg IFNy HTS -74*.
`O=C(Nc1ccccc1)c1csc2ccc(Cl)cc12` gave Tg IFNy HTS -64.
`COCC(=O)N1CCC2(CCOC2)C1` (stereo not given) gave Tg IFNy HTS 17.
For CCCCCCCCCCCCCCSCC(=O)O the results were Tg IFNy HTS 9.
`COCCN1CCC(CN2CCN(c3nccc4ccccc34)CC2)CC1` gave Tg IFNy HTS -11.
Screening CC(C)CN1C(=O)CCC12CCC(NC(=O)c1cnccn1)CC2 (stereo not given) returned Tg IFNy HTS -2.
For Cc1cn([C@H]2C=C[C@@H](CO)O2)c(=O)[nH]c1=O the results were Tg IFNy HTS 34.
Screening COc1cc2c(cc1OC)C(Nc1ccc(Br)cc1)=NC1(CCCC1)C2 returned Tg IFNy HTS -85*.
Screening CC(c1ccc2c(c1)OCCO2)N(C)C(=O)c1cccc(-n2cnnc2)c1 (stereo not given) returned Tg IFNy HTS 32.
`O=C(C[C@H]1CC[C@H]2[C@@H](COC[C@@H](O)CN2Cc2ccc3c(c2)OCO3)O1)N1CCCCC1` gave Tg IFNy HTS -22.
`Cc1ccc(-c2cc(-c3ccccc3)nc3sc4c(c23)CCCC4)cc1` gave Tg IFNy HTS 33.
Cc1oc(-c2ccc(NC(=O)c3c(F)cccc3Cl)cc2)nc1Cn1cccn1 was read as Tg IFNy HTS 65.
Screening O=C(Nc1ncc(SCCN2CCCC2)s1)[C@]1(c2ccc(S(=O)(=O)C3CC3)cc2)C[C@H]1C1CCCCC1 returned Tg IFNy HTS -73*.
Screening C=C(C)[C@H]1COc2cc3oc(=O)ccc3cc2O1 returned Tg IFNy HTS -1.
Cc1cc(C)cc(C(=O)NCCc2csc(-c3ccc(F)cc3)n2)c1 was read as Tg IFNy HTS -82*.
Screening CO[C@@H]1CN(C)C(=O)c2cc(NC(=O)NC(C)C)ccc2OC[C@H](C)N(Cc2ccccc2)C[C@H]1C returned Tg IFNy HTS 111.
Screening CSc1nc(N)n(-c2c(Cl)cc(C(F)(F)F)cc2Cl)n1 returned Tg IFNy HTS -3.
For CC(C)NC(=O)[C@@H]1C[C@@H](N)CN1Cc1nc(-c2ccccc2)cs1 the results were Tg IFNy HTS 3.
`Cc1cccc(CN2CCC3(CC2)C(=O)NC3c2ccccc2)n1` (stereo not given) gave Tg IFNy HTS -54.
`O=C(O)CNS(=O)(=O)c1ccc(-c2ccccc2)cc1` gave Tg IFNy HTS -3.
Screening CN1C(=O)NC2(O)C(=O)c3ccccc3C12O (stereo not given) returned Tg IFNy HTS 15.
`CCOc1ccc(-c2nc3c(s2)CN(C(=O)Nc2cc(C)ccc2C)CC3)cc1` gave Tg IFNy HTS -112*.
For CSc1ccc2c(c1)CCN(C(=O)Nc1nc(C)n(C)n1)C2 the results were Tg IFNy HTS 16.
Screening CCCCOc1ccc(C(=O)NCCc2csc(-c3ccc(Cl)cc3)n2)cc1 returned Tg IFNy HTS -49.
Cc1oc(-c2ccc(NC(=O)Cc3ccc(Cl)cc3)cc2)nc1Cn1cccn1 was read as Tg IFNy HTS -36.
For COC(=O)C1[C@H]2C(=O)N(Cc3cccs3)C[C@]23C=C[C@H]1O3 (stereo not given in full) the results were Tg IFNy HTS 2.
`COCCNC(=O)C(OC(=O)CN1C(=O)COc2ccccc21)c1cccnc1` (stereo not given) gave Tg IFNy HTS -64.
CNC(=O)CC1C(=O)NCCN1Cc1nc2ccccc2n1C(C)C (stereo not given) was read as Tg IFNy HTS 10.
For CC(=O)Nc1ccc(C)cc1S(=O)(=O)N1CCC2(CC1)Nc1cc(F)ccc1-n1cccc12 the results were Tg IFNy HTS -8.
